The results in this text go back to publication PMC7819943, “Rice protein-binding microarrays: a tool to detect cis-acting elements near promoter regions in rice”.

Whole data set: some 39,000 sequences, median “fluorescence intensity (a.u.)” near 4,300, cut for the highest 2% near 39,000. Many of the other results were omitted from the sample, so the highest values are more common in it than they were.

The experiment concerns the target T1, OsSMF1 (Oryza sativa, UniProt Q6ZLB0 1-436).
T1 sequence: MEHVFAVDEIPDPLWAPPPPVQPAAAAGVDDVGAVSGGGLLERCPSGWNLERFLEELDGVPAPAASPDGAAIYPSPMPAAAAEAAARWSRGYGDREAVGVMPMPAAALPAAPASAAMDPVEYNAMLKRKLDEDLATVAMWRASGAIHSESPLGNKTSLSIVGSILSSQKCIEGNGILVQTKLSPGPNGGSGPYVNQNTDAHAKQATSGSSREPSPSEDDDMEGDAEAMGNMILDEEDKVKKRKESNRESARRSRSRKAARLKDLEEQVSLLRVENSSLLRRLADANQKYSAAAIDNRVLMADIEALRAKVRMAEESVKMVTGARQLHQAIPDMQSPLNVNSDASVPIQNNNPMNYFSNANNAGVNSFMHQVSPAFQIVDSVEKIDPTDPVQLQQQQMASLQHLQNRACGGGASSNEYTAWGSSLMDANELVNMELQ
Kind of experiment: protein-binding microarray (RPBM); PBS, 2% BSA, 51.3 ng/ul salmon testes DNA, 50 uM zinc acetate, 200 nM TF, 25 C, 1 h; high values mean tight binding. The following applies: protein: recombinant; tags: N-terminal polyhistidine and DsRed monomer fusion (pET32a); chain copies: 2; label: CyDye5-dUTP incorporated in the synthesized complementary strand; 3' TTTTT single-stranded linker to array surface; dsDNA, one strand shown. The method in brief: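 Binding signal is defined as the fluorescence intensity of each feature in arbitrary units, read on an Axon 4000B scanner. Transcription factors with N-terminal polyhistidine and DsRed fusions came from E. coli BL21-CodonPlus and were purified on Ni–NTA. They were incubated at 200 nM for 1 h at 25 °C on a custom Agilent array that had been made double-stranded with Cy5-dUTP, with 50 µM zinc acetate present, and the array was washed.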
Consider “TGGATTACTCATAATGATTATGTCATATAGGTGATGTTGCCGGAGTCACCTAGTGCAG”, for which the binding signal is 3440 fluorescence intensity (a.u.).
Consider “CATCTAATTGCCACATAAGCGCCACGTCAACGACACGTTGCGGAGTCACCTAGTGCAG”, for which the binding signal was 41300 fluorescence intensity (a.u.).
With “CAAGGAAGAATATGCCACCTCCACGGAGGCCGGCGGCGGCCGGAGTCACCTAGTGCAG”, the binding signal was 3710 fluorescence intensity (a.u.).
The same measure for “ACTGGAGCTAACCGCTGACGTGGCATTCCACGTAGGCAACCGGAGTCACCTAGTGCAG”: 42500 fluorescence intensity (a.u.); for “TTAGTTCACCCATCTTGCCAATGCTGTCATCGCCACAGCTCGGAGTCACCTAGTGCAG”: 3310 fluorescence intensity (a.u.); for “CCGGCCCAACACCACTAACACGTTCAGCCCCAATCCCCAACGGAGTCACCTAGTGCAG”: 42400 fluorescence intensity (a.u.).
The same measure for “ACCAAAATTCTCATATCTCTCAACTAAACAAAACTCTTAACGGAGTCACCTAGTGCAG”: 3300 fluorescence intensity (a.u.); for “CATAATTTTAGGTATCGCTAGGATTTAATTTACACTGTAGCGGAGTCACCTAGTGCAG”: 3370 fluorescence intensity (a.u.); for “TAGAGCGCCACATGACATCTTAGAAGCGTTTGTAGGAGTACGGAGTCACCTAGTGCAG”: 30400 fluorescence intensity (a.u.).
In the case of “TGCGTGTTTGATGATATACACGTGCGTATATGTCTACCGTCGGAGTCACCTAGTGCAG”, the binding signal was 3880 fluorescence intensity (a.u.).
The same measure for “GCCACCCTCAGCCACTGGCCATCCGTGGGCCCCACCATCCCGGAGTCACCTAGTGCAG”: 22500 fluorescence intensity (a.u.); for “TACTTCTTCTAAATGCTATAGCCAGGGAATGCAAACGAGACGGAGTCACCTAGTGCAG”: 42000 fluorescence intensity (a.u.); for “GCCACTTGCCCAGGTCACGCACACATTATTGAGCGAGCGACGGAGTCACCTAGTGCAG”: 4590 fluorescence intensity (a.u.).
The same measure for “GACATTTACATGTACTGATTGCTGATTGCCATTGATTCATCGGAGTCACCTAGTGCAG”: 22800 fluorescence intensity (a.u.); for “AACCCGGCGTTGGTGAGCTGTTCCATTGTGTCTATAGGCACGGAGTCACCTAGTGCAG”: 3210 fluorescence intensity (a.u.); for “AAGTAGGCGTAGTTAAATCAAATGAGTGCTGTGCTGTCCACGGAGTCACCTAGTGCAG”: 3400 fluorescence intensity (a.u.).
In the case of “ACGGGCTCGTCGAGCTGCTCTGGTGCAATGGCCACGTCATCGGAGTCACCTAGTGCAG” it was 28400 fluorescence intensity (a.u.).
For “CCCACATGTCGGTCCAATTCTCCCTCCAGCCACTCCCGACCGGAGTCACCTAGTGCAG”, the binding signal was 3220 fluorescence intensity (a.u.).
On to “ATTGGTATGGTATATTCATACCATAACATAAGAACAATAACGGAGTCACCTAGTGCAG”, for which the binding signal is 21200 fluorescence intensity (a.u.).
The same measure for “CTTCCCGCCGCCGCCACTGCCACGAACAGTTCGCTCACCGCGGAGTCACCTAGTGCAG”: 3200 fluorescence intensity (a.u.); for “AGGGGCGGAGGGCAGCGATTTTGGTTGGTAGTAGTACGGGCGGAGTCACCTAGTGCAG”: 3610 fluorescence intensity (a.u.); for “ATTCATATATATATATACACACACACTTACTTTGTATATGCGGAGTCACCTAGTGCAG”: 3190 fluorescence intensity (a.u.).
As for “CACTAGCTTGTTATATTTACGTGGCACACTTTGATGAGTACGGAGTCACCTAGTGCAG”, the binding signal was 11500 fluorescence intensity (a.u.).
The same measure for “CAGGTGGTGGTGGCCATTAGTTAGTGGCAAATGTGGAAGGCGGAGTCACCTAGTGCAG”: 3220 fluorescence intensity (a.u.).
In the case of “CCCAGCCCACAAAGGAAGCGAGATCACAATTTCTGGGCCGCGGAGTCACCTAGTGCAG” it was 3400 fluorescence intensity (a.u.); in that of “TCAGCAGTAAAGGACAGAAGGCGAAAAGATTTGAGATCTTCGGAGTCACCTAGTGCAG”, 65500 fluorescence intensity (a.u.).
Consider “CAAGGCGGCCCAACCATCTTCGAAATGCGGCCCATGACGACGGAGTCACCTAGTGCAG”, for which the binding signal was 39100 fluorescence intensity (a.u.).
In the case of “CACAACTACGTAGACGGGCGTTTGCGGCCGAAAATTTGACCGGAGTCACCTAGTGCAG”, the binding signal is 3730 fluorescence intensity (a.u.).
The same measure for “GTCCCCGGCCTCGGCGCGCGGCGAGCACCGTGCCGCCCCACGGAGTCACCTAGTGCAG”: 24000 fluorescence intensity (a.u.).
In the case of “ATCCACGAGGGCAAGCAAGCAAGCAAGCTCCACCTCTCTGCGGAGTCACCTAGTGCAG” it was 3220 fluorescence intensity (a.u.); in that of “CATTCCCCTCTCCCCAATTTACCATACACACATGGATGTACGGAGTCACCTAGTGCAG”, 3640 fluorescence intensity (a.u.).
In the case of “TTGGCCGGTAACGCGTCATGACTCATGAGCTACTGGACTTCGGAGTCACCTAGTGCAG” it was 9990 fluorescence intensity (a.u.); in that of “CCCTCCCTCCGCCTCCGCCCATCCAATTTCTTACCCCGTTCGGAGTCACCTAGTGCAG”, 3230 fluorescence intensity (a.u.).
Turning to “TCTCCCTCTACCTCGACGTCATCAACCTCTTCCTCTCCCTCGGAGTCACCTAGTGCAG”, the binding signal is 11000 fluorescence intensity (a.u.).
Consider “TTAGTTTTATATAAAATGTGTCACATGATAATAGTAGTACCGGAGTCACCTAGTGCAG”, for which the binding signal is 3870 fluorescence intensity (a.u.).
In the case of “GCAGAGGAACCTTGGTAGTAGTATTTGGTTTCTCAGAAGTCGGAGTCACCTAGTGCAG” it was 52600 fluorescence intensity (a.u.); in that of “TTACGATATAGTGTGCCAATTGGCACACCTACATTTTAGTCGGAGTCACCTAGTGCAG”, 45700 fluorescence intensity (a.u.); in that of “CCGTCGTGCTGGGTGTGGCGCCGGAGAAGAAGGCGCAGCACGGAGTCACCTAGTGCAG”, 41700 fluorescence intensity (a.u.).
Turning to “AAATTTGTACCATCTTGTTGTCCATCATTCTTGACAAGAGCGGAGTCACCTAGTGCAG”, the binding signal was 3280 fluorescence intensity (a.u.).
The same measure for “GCCGCTACAAACCGTGGGCAAGACGTGTCGCCATGGGAGCCGGAGTCACCTAGTGCAG”: 4560 fluorescence intensity (a.u.); for “CTACACACGAGACGTGCAAACCTGCAGATTTTGTTACTTGCGGAGTCACCTAGTGCAG”: 4830 fluorescence intensity (a.u.).
In the case of “ACATGGACTGTGGTGTGGTACACACACGGTATGTCAGAGCCGGAGTCACCTAGTGCAG” it was 3220 fluorescence intensity (a.u.).
